This is a sample that favours compounds with a hit; in the whole collection about 19% have one here.
HT1080NT lethal: kills 2HG-producing HT-1080-NT fibrosarcoma cells. HT-1080-NT fibrosarcoma viability, CellTiter-Glo ATP luminescence, 48 h. Potency, µM (doses to about 46.1 µM), actives largely listed as cytotoxic. 1.6% of 360,000 active. AID 686970;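 note: NT is the 2HG producing partner of a matched IDH1 knockdown line; nearly all actives have a fitted effect of over 55% in size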
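Viability by CellTiter-Glo luminescence after 48 h compound exposure at 37C of HT-1080-NT cells (750/well, RPMI, 5% FBS). % activity scaled between DMSO wells and medium-only wells, then curve-fitted and categorized by curve class.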
KB-V1 MDR tox: KB-V1 MDR subline cytotoxicity | KB-V1 MDR cells viability, CellTiter-Glo, 72 h | Potency, µM (titrated, usually from 46.1 µM), hits mostly cytotoxic | 3.4% of 400,000 active | AID 1347076; note: nearly all actives have a fitted effect of over 60% in size
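Readout: CellTiter-Glo luminescence, 10 min after addition. Cells: KB-V1 MDR subline, 72 h at 37 degrees C with compound. Analysis: corrected, normalized data fitted to concentration-effect curves.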
DT40 TDP1 CPT: growth inhibition of DT40 Tdp1-/-;hTDP1 cells with camptothecin (screen for TDP1 inhibitors) | Potency, µM (series often up to 46.2 µM), most hits filed as inhibitors | chicken DT40 Tdp1-/-;hTDP1 cells + 20 nM CPT, ATP luminescence, 48 h | 12% of 420,000 active; note: nearly all actives have a fitted effect of over 55% in size
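Chicken DT40 Tdp1-/- cells stably complemented with human TDP1 were seeded at 400 cells/well in medium containing 20 nM camptothecin, exposed to pin-transferred compounds, and grown at 37 °C for at least 48 hr. Viability was read as ATP luminescence.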
TDP1 cell noCPT: qHTS for Inhibitors of human tyrosyl-DNA phosphodiesterase 1 (TDP1): qHTS in cells in absence of CPT | AID 686978, 2013 | 15% of 420,000 active | DT40 Tdp1-/- hTDP1 cells, no CPT, ATP luminescence, 48 h | Potency, µM (doses to about 46.2 µM), most hits filed as inhibitors; note: nearly all actives have a fitted effect of over 55% in size
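Luminescent ATP content (CellTiter-Glo) served as the growth readout. Knockout chicken DT40 cells expressing human TDP1 were exposed to compounds without camptothecin for a minimum 48 hr at 37 °C.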
KB-3-1 tox: kills parental KB-3-1 adenocarcinoma cells; KB-3-1 viability, CellTiter-Glo ATP luminescence, 72 h; Potency, µM (top dose mostly 46.1 µM), usual class: cytotoxic; 1.4% of 400,000 active; AID 1347075; note: nearly all actives have a fitted effect of over 60% in size
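Parental KB-3-1 adenocarcinoma cells in phenol-red-free DMEM with 10% FBS were pin-treated with compounds at several concentrations, incubated 72 h at 37 °C, and viability read by CellTiter-Glo luminescence; concentration-effect curves were fitted after normalization.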
HT1080 IDH1KD tx: HT-1080 IDH1 knockdown cell toxicity (counter line); HT-1080 IDH1 knockdown viability, ATP luminescence, 48 h; 2% of 360,000 active; Potency, µM (series often up to 46.1 µM), hits mostly cytotoxic
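Knockdown cells (IDH1KD HT-1080) received compounds 2 h after plating at 750 cells/well and were kept 48 h at 37 °C in 5% FBS RPMI. A CellTiter-Glo luminescence read gave % activity for curve fitting.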
Numbers stand for hits; i = inactive; ? = inconclusive; nt = no result shown; ! = a repeat was not active; [ ] = remark or other dose. Calls come from the whole dose curve; as a rule, active = well fitted curve in the direction sought with a large enough effect; inconclusive = small, poorly fitted or top-dose-only effect, or another doubt; inactive = no such curve, though single readings can be large; an effect the other way counts as inactive or inconclusive.

SMILES	HT1080NT lethal	KB-V1 MDR tox	DT40 TDP1 CPT	TDP1 cell noCPT	KB-3-1 tox	HT1080 IDH1KD tx
O=C(NC1CCN(Cc2ccccc2)CC1)C1CCN(S(=O)(=O)c2cccc3cccnc23)CC1	i	i	18µM	15µM	i	i
COC(=O)c1ccc(Cl)c(NS(=O)(=O)c2ccc3c(c2)OCCO3)c1	?	9.2µM	5.2µM	4.1µM	5.8µM	4.6µM
O=C(CCC(=O)N/N=C/c1cc(Cl)cc(Cl)c1O)NCc1ccccc1	i	i	?	23µM	i	i
COc1ccc(C(=O)NCc2ccc3c(c2)OCO3)cc1S(=O)(=O)NCc1ccc(Cl)cc1	i	i	i	?	i	i
CC(=O)Nc1ccc(S(=O)(=O)Nc2nc3ccccc3nc2N2CCc3ccccc3C2)cc1	i	9.2µM	i	i	i	i
CCC(C)c1ccc(NC(=O)c2ccco2)cc1 (configuration not stated)	i	i	?	?	i	i
CC1CCN(CC2CCN(C(=O)NCc3ccc(F)cc3)CC2)CC1	nt	i	i	i	i	nt
O=C(COc1cccc2cccnc12)N/N=C/c1ccccc1O	i	11.6µM	14.6µM	10.3µM	?	i
N#C/C(=C(/O)c1cc2ccccc2o1)c1nc2ccccc2s1	i	?	?	13µM	21µM	i
Cc1cc2oc(=O)cc(-c3ccccc3)c2c(C)c1-c1ccc(N(C)C)cc1	i	i	?	?	i	i
CC(C)(CO)[C@@H](O)C(=O)NCCC(=O)NCCSSCCNC(=O)CCNC(=O)[C@H](O)C(C)(C)CO	nt	nt	i	i	nt	nt
CCC1CN(C(=O)Nc2cc(OC)cc(OC)c2)c2ccccc2S1 (configuration not stated)	nt	i	?	?	i	nt
O=C(Cc1ccc(NC(=O)N2CCCCc3ccccc32)cc1)NCc1ccccc1Br	nt	i	?	23.1µM	i	nt
O=C(Nc1ccc2c(c1)OCO2)c1cc(C2CCCCN2S(=O)(=O)c2cccs2)on1 (configuration not stated)	i	i	?	23µM	i	i
CC(=O)Nc1cccc(-c2ccnc3c2CC(C(=O)Nc2cccnc2)O3)c1 (configuration not stated)	i	i	i	?	i	i
Cc1ccc(CNC(=O)Cc2ccc(-n3cccc3)cc2)cc1	?	2.3µM	1.3µM	0.82µM	7.3µM	4.6µM
COc1cc(C(=O)Nc2sc3c(c2C(N)=O)CCC(C)C3)cc(OC)c1OC (configuration not stated)	nt	i	?	i	i	nt
Cc1ccc(-c2nc(N3CCN(c4ccccc4Cl)CC3)c3ccccc3n2)cc1	nt	i	i	i	i	nt
COc1cccc(CNc2nc3cc(-c4cccc(C(F)(F)F)c4)sc3c(=O)n2C)c1OC	i	i	?	?	i	i
C/C(=N/NC(=O)c1ccc(Br)s1)c1ccncc1	i	?	i	i	i	i
O=C(O)/C=C/c1cccnc1	i	i	i	i	i	i
COc1cccc(NC(=O)c2nc(S(C)(=O)=O)ncc2Cl)c1	5.2µM	i	1µM	0.65µM	i	8.2µM
C/C(CC(=O)Nc1ccc(N(C)C)cc1)=N\NC(=O)c1ccccn1	i	i	?	15µM	i	i
Cc1ccc(CSc2ccc3nnc(-c4cccnc4)n3n2)cc1	i	?	21µM	4.1µM	i	i
CN(C)c1ccc(C(O)c2cc3ccccc3s2)cc1 (configuration not stated)	i	i	i	?	i	i
SMILES	HT1080NT lethal	KB-V1 MDR tox	DT40 TDP1 CPT	TDP1 cell noCPT	KB-3-1 tox	HT1080 IDH1KD tx
COc1cc(C(=O)N2CCN(C(=O)c3ccco3)CC2)c([N+](=O)[O-])cc1OC	i	i	i	i	i	i
S=C(NCc1ccco1)N1CCN(Cc2ccc(Cl)cc2Cl)CC1	i	?	?	23.1µM	?	i
COc1ccc(-c2nc(C(N)=O)c3[nH]c(=O)n(-c4cccc(Cl)c4)c3n2)cc1OC	?	7.3µM	?	21µM	?	16µM
Cc1c(CNCc2ccc(Cl)cc2)c(C(=O)O)c(C)n1Cc1ccc(F)cc1	nt	i	?	?	i	nt
CC(C)CCn1nnnc1CN1CCN(C(c2ccccc2)c2ccccc2)CC1	i	i	?	18µM	i	i
CCOC(=O)C1CCN(C(=O)c2ccc3c(c2)N=C(CC)c2cc(C)ccc2S3)CC1	nt	i	15µM	?	i	nt
Cc1ccc(CNC(=O)c2nc(SCc3cccc(C)c3)ncc2Cl)cc1	nt	i	?	?	?	nt
COc1ccc(C(CCN2CCCC(C)C2)c2c(OC)cc(OC)c3c2OC(=O)CC3c2cc(OC)c(OC)c(OC)c2)cc1 (configuration not stated)	i	i	16.4µM	?	i	i
COCCn1c(SCC(=O)c2[nH]c(C)c(C(C)=O)c2C)nc2ccccc21	i	16µM	?	?	i	i
O=C1NC(c2ccc(Br)cc2)Oc2ccccc21 (configuration not stated)	i	i	i	i	i	i
CCC(C)[C@H]1CNC(=S)N1CCc1cc(C(F)(F)F)cc(C(F)(F)F)c1 (some centres not stated)	i	i	?	21µM	i	i
CC(=O)N1CCC(C(=O)Nc2nnc(C(C)C)s2)CC1	nt	?	i	i	?	nt
Cc1c(N=c2scc(-c3ccccc3)n2CCO)c(=O)n(-c2ccccc2)n1C	i	i	i	?	i	i
CN(C(=S)NC(=O)Cc1ccccc1)c1ccccc1	?	i	?	?	i	18µM
CCOC(=O)c1ccc(NC(=O)c2sc3nc4n(c(=O)c3c2C)CCC4)cc1	i	i	16.4µM!	18.4µM	i	?
CCCN(CCC)CCNC(=O)CCC(=O)Nc1ccc2nc(N3CCN(C)CC3)cc(C)c2c1	i	i	i	i	i	i
CCCCN(C=O)c1c(CC)nc2ccc(C(=O)N3CCN(S(=O)(=O)CC)CC3)cn12	?	i	i	i	i	i
CC(C)C(NS(C)(=O)=O)c1nnc2n1CCN(Cc1ccc(Cl)cc1)CC2 (configuration not stated)	nt	nt	i[9.04 µM]	?	nt	nt
Cc1cc(C(=O)COC(=O)C2=NNC(=O)CC2)c(C)n1-c1ccc(OC(F)F)cc1	i	i	?	?	i	i
COc1ccc(NC(=O)Nc2cccc3c2O[C@H](CN(C)Cc2ccc(-c4ccccc4)cc2)[C@@H](C)CN([C@H](C)CO)C3=O)cc1	i	i	8.2µM	11.6µM	i	i
O=C(N/N=C/c1ccc(-n2ccnc2)cc1)c1cccs1	i	?	?	i	i	i
CC1=C(C(=O)OCc2ccccc2)C(/C=C/c2ccccc2)NC(=S)N1 (configuration not stated)	i	?	16µM	29µM	i	?

Assay outcomes deposited in PubChem BioAssay by National Center for Advancing Translational Sciences (NCATS).
